# Most compounds without a hit are left out; they make up all but 1.6% or so of the library.
# KCNQ2 inh: inhibitors of rat KCNQ2 potassium channel; CHO-K1 KCNQ2, FluxOR thallium flux, 20 min; hits give low values; O88943; 310,000 compounds, 1.1% hits; B-score at 10 µM;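 active = fluorescence ratio B-score at most minus 3 library SDs, with starting brightness B-score within 2 library SDs, cut at about -5.5 in these data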
# KCNQ2 enhance: KCNQ2 (rat) channel potentiation; CHO-K1 KCNQ2, FluxOR thallium flux fluorescence; hits give high values; B-score at 10 µM; 310,000 compounds, 0.54% hits; AID 2239;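 active = fluorescence ratio B-score at least 3 SD of library B-scores, with initial fluorescence B-score within 3 of them, cut at about 5.3 in these data; same plate scores as AID 2156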;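 note: B-score of peak minus minimum over baseline fluorescence ratio after K+ and Tl+ stimulus; positive B-score means potentiation of KCNQ2 with more thallium influx and brighter signal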
# * marks the source's active call; other numbers are inactive results; i = inactive; x = not tested or not shown.
SMILES,KCNQ2 inh,KCNQ2 enhance
CCOc1cc(/C=C(\C#N)C(=O)NCc2cccnc2)ccc1O,i,0.41
CCC(C)NC(=O)c1ccccc1NS(=O)(=O)c1ccc(OC)c(OC)c1 (stereo not given),i,x
O=C(c1cc(=O)[nH]c2ccccc12)N1CC=C(c2ccccc2)CC1,i,0.24
CSC1=NCCN1C(=O)c1c(-c2c(F)cccc2Cl)noc1C,i,0.13
CCc1cccc(N(CC(=O)NC2CCCCC2)C(=O)c2csnn2)c1,i,0.05
C/C(=N\OCC(=O)Nc1c(C)cc(C)cc1C)c1ccc2c(c1)OCCO2,i,8.1*
Cc1ccc(S(=O)(=O)c2c(C)cc(C)[nH]c2=O)cc1,i,x
Cc1ccc(C(=O)Nc2nc(-c3ccccc3)c(-c3ccccc3)o2)cc1,i,8.4*
Cc1cc(NC(=O)COC(=O)C2CC(=O)N(c3ccccc3)C2)no1 (stereo not given),i,x
CC(/C=C1\SC(=S)N(NS(=O)(=O)c2ccc(C)cc2)C1=O)=C\c1ccccc1,i,21*
CN(c1nc2ccccc2n2c(C3CC3)nnc12)S(=O)(=O)c1ccccc1,i,x
O=C(COC(=O)c1oc2ccccc2c1CSc1ccc(Cl)cc1)NC1CCCC1,-6.4*,-6.4
Cc1cccc(C(=O)N/C(=C\c2ccco2)C(=O)N2CCCC2)c1,i,0.11
Cc1nc(N2CCN(S(=O)(=O)c3ccc(F)cc3)CC2)c2c(-c3cccs3)csc2n1,i,1
Cc1ccc(CNC(=O)Cn2ccc3cc(S(=O)(=O)N4CCCCCC4)ccc32)cc1,i,x
Cc1cc(C(=O)CSc2nc3ccc(Cl)cc3[nH]2)c(C)n1C,-6.3*,-6.3
Cc1ccc(-c2cc(C(=O)Nc3nccs3)c3ccccc3n2)o1,-5.7*,-5.7
COC(=O)Cc1ccc(NC(=S)N2CCCC(CO)C2)cc1 (stereo not given),i,1
CCOc1ccc2nc(N3C(=O)/C(=C/c4ccccc4)NC3=S)sc2c1,i,20*
CCCCNC(=S)NC(C)(C)CO,i,x
CCCCCC(=O)N/N=C/c1ccco1,i,7.2*
CNc1nc(C23CC4CC(CC(C4)C2)C3)cs1,i,1
O=C(N/C(=C/c1ccccc1F)C(=O)N1CCCCC1)c1ccccc1,i,x
O=c1ccc2cc(S(=O)(=O)NCc3ccccc3)ccc2[nH]1,i,0.16
O=C(O)Cc1coc2cc3c(cc12)CCC3,i,x
SMILES,KCNQ2 inh,KCNQ2 enhance
CN(CC(=O)Nc1ccc(Cl)cc1)C(=O)c1cc(-c2cccs2)nn1-c1ccccc1,-7.6*,-7.6
C=CCN(c1ccccc1)S(=O)(=O)c1ccc(Cl)c(C(=O)OCC(=O)c2[nH]c(C)c(C(C)=O)c2C)c1,i,0.62
Cc1ccc(C)c(NC(=S)NNC(=O)c2csc3c2CCCC3)c1,i,2.6
COc1ccc(OC)c(NC(=O)c2cccc(NC(=O)c3ccccc3)c2)c1,i,0.67
CCN(CC)c1ccc(C(=O)OCC(=O)Nc2ccccc2-c2ccccc2)cc1,-6.5*,-6.5
CCc1nnc(NC(=O)CSCc2cc(=O)n3ccsc3n2)s1,i,0.57
CCn1c(=O)c(=O)[nH]c2cc(C(=O)NCc3ccc(F)cc3)ccc21,i,x
COc1ccc(C(=O)CC(=O)c2ccccc2)cc1,i,0.38
Cc1cc(C)cc(OCC(=O)NN2Cc3ccccc3C2=N)c1,i,1.1
COC(=O)c1cn(NC(=O)Cc2ccc(Cl)cc2)c(=O)c2ccccc12,i,18*
Cc1ccc(SCc2cc(-c3ccc(Cl)cc3)on2)cc1,i,x
COc1ccccc1OCC(=O)Nc1ccccc1C(=O)N1CCCC1,i,0.04
Cc1sc2nc(C(C)C)nc(SCC(=O)N3c4ccccc4CC3C)c2c1C (stereo not given),i,2.4
CCCc1nc2oc3c(Cl)ncnc3c2c2c1CCCC2,i,0.39
COc1ccc(NC(=O)c2c[nH]n3c(=O)cc(C4CCN(C(=O)OC(C)(C)C)CC4)nc23)cc1Cl,i,6.3*
CC(C)Cc1nc(SCC(=O)N2CCOCC2)c2c(=O)n(C)c(=O)n(C)c2n1,i,3.2
CCCOc1ccc(CN(CCC#N)C(=S)NC(=O)c2ccccc2)cc1,i,7.1*
C=C1CCN([C@@H](Cc2ccccc2)C(=O)NCc2ccc(Cl)c(Cl)c2)S(=O)(=O)c2ccccc21,-6.2*,-6.2
Nc1cccnc1Oc1ccc(F)cc1,i,0.08
CC1(C)Cc2c(cnn2-c2ccc(F)cc2)C(NC(=O)c2ccc(=O)oc2)C1 (stereo not given),i,x
Cn1cc(C(=O)c2ccccc2)cc1-c1nc2ccccc2n1C,i,x
N/C(=N\OC(=O)c1cccc2ccccc12)c1ccncc1,i,x
O=C(NC(=S)N1CCN(Cc2ccc3c(c2)OCO3)CC1)c1cccc(Br)c1,i,9.5*
Cc1[nH]n(-c2ncc(-c3ccccc3)s2)c(=O)c1C(c1ccc(Cl)cc1)C(C#N)C#N (stereo not given),-7.2*,-7.2
O=C(CC1C(=O)NCCN1Cc1cccc(F)c1)NCCCCCN1CCOCC1 (stereo not given),i,0.69
SMILES,KCNQ2 inh,KCNQ2 enhance
Cc1cc(C)c(NC(=O)/C(=C/c2ccco2)c2ccccc2)c(C)c1,-6*,-6
Cc1ccc(-c2csc3nc[nH]c(=S)c23)cc1C,i,10*
COc1ccc(/C=C(/C(=O)Nc2ccccc2C(=O)NC(C)C)c2ccccc2)cc1,-7.9*,-7.9
Cc1ccc(NC(=O)CN(c2ccc(Cl)cc2)S(=O)(=O)c2cc([N+](=O)[O-])ccc2Cl)c(C)c1,-7.9*,-7.9
COc1cc(OC)nc(Oc2cc(C=O)ccc2OC)n1,i,x
COc1ccc(NC(=O)c2ccc(C)cc2)cc1,i,x
CCOC(=O)N1CCc2c(sc3nc4n(c(=O)c23)N=C(c2ccc(OC)cc2)CS4)C1,i,0.93
Cc1c(Cl)cccc1NC(=O)C1CC2CCC1C2 (stereo not given),i,3.8
CCCn1c(=O)c(C(=O)NCc2ccccc2Cl)c(O)c2ccccc21,i,x
CCOc1ccc2[nH]cc(-c3csc(N)n3)c2c1,i,0.2
CCN(CC)C(=S)SCC(=O)c1ccc(F)cc1,i,x
Cc1cccc(C(=O)O/N=C2/CC3CCC2(C)C3(C)C)c1 (stereo not given),-5.7*,-5.7
CCC1(C)Cc2ccccc2-c2c1c(=O)n(Cc1ccccc1)c1nnnn21 (stereo not given),-6.2*,-6.2
O=C(CSc1nnc2c(n1)[nH]c1ccccc12)Nc1ccc(S(=O)(=O)Nc2ncccn2)cc1,i,x
COc1cccc(C(c2nnnn2Cc2ccco2)N2CCN(c3cccc(C)c3C)CC2)c1OC (stereo not given),-6.2*,-6.2
COc1ccc(C(=O)O/N=C2\C(=O)N(C)c3ccccc32)cc1,i,x
CCCCC(O)(c1ccc(OC)cc1)C(CN1CCOCC1)c1ccccc1 (stereo not given),i,0.75

# Assay outcomes (PubChem BioAssay)
